We go through 7 compounds from PubChem BioAssay (NCATS).

One test concerns TAB165. Description: qHTS profiling for inhibitors of Plasmodium falciparum proliferation (AID 504749). Further: nearly all actives have a fitted effect of over 60% in size. The following applies: P. falciparum in erythrocytes, SYBR Green DNA, 72 h; series mostly up to 28.7 µM. The essentials: (§1)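 Parasite proliferation within erythrocytes, 72 h exposure. Endpoint: SYBR Green I fluorescence after overnight lysis at room temperature. Controls: 0.29 uM artemisinin, DMSO.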
For orientation: In qHTS, concentration-response curves come from the screen itself.

The next test has as its system W2. Described as above. The note with it: P. falciparum in erythrocytes, SYBR Green DNA, 72 h; series mostly up to 28.7 µM. The essentials: as §1
Another test concerns CRL-7250. Description: Cytotoxic Profiling of Annotated Libraries Using Quantitative High-Throughput Screening (AID 1296008). Further: nearly all actives have a fitted effect of over 60% in size. On max response: on the % scale 0 is the no-effect control and ±100 the full control effect. The note with it: Five cell lines viability, CellTiter-Glo ATP luminescence, 48-72 h; max response: active compounds read low. The method, boiled down: (§2)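 Compounds were pin-transferred onto cells and incubated 48 or 72 hr at 37 degree Celsius, 95% humidity. CellTiter-Glo was added, plates sat 10 min at room temperature, then ATP-coupled luminescence was imaged as the viability read-out.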
Background: In ATP-based viability assays light output follows the ATP content of the culture.

For another test, the system named is HEK293. Described as above. The following applies: Five cell lines viability, CellTiter-Glo ATP luminescence, 48-72 h; max response: active compounds read low. The essentials: as §2
The test system of test [1] is HaCat. The test is described as above. The note with it: Five cell lines viability, CellTiter-Glo ATP luminescence, 48-72 h; max response: active compounds read low. The method, boiled down:
as §2

A further test has as its system KB-3-1. Described as above. The following applies: Five cell lines viability, CellTiter-Glo ATP luminescence, 48-72 h; max response: active compounds read low. The method, boiled down:
as §2

Test [2] deals with NIH3T3. The test is described as above. The note with it: Five cell lines viability, CellTiter-Glo ATP luminescence, 48-72 h; max response: active compounds read low. The method, boiled down: as §2
Test [3] relates to HACAT. The experiment in a line: qHTS assay to identify novel small-molecules to repurpose for Merkel cell carcinoma treatment (AID 1296009). Further: nearly all actives have a fitted effect of over 60% in size. The note with it: MCC and control cell lines, CellTiter-Glo viability, 72 h; at 44.8 µM (top of the series) unless noted. The method, boiled down: (§3)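 qHTS format: cells treated with library compounds in DMSO across 8 (NPC) or 11 (MIPE) concentrations. Readout after 72 hr at 37 degree celsius was CellTiter-Glo luminescence.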

For the next test, the system named is MCC-13. Described as above. The note with it: MCC and control cell lines, CellTiter-Glo viability, 72 h; series mostly up to 46 µM. The method, boiled down:
as §3

Another test concerns MCC-26. Described as above. The note with it: MCC and control cell lines, CellTiter-Glo viability, 72 h; series mostly up to 46 µM. The method, boiled down: as §3
The next test concerns MKL-1. Described as above. The following applies: MCC and control cell lines, CellTiter-Glo viability, 72 h; series mostly up to 46 µM. The essentials:
as §3

In a further test the test system is MKL-2. The description is as above. The note with it: MCC and control cell lines, CellTiter-Glo viability, 72 h; series mostly up to 46 µM. The essentials:
as §3

Test [4] deals with NIH3T3. The description is as above. The note with it: MCC and control cell lines, CellTiter-Glo viability, 72 h; at 44.8 µM (top of the series) unless noted. The method, boiled down: as §3
Another test deals with UISO. The description is as above. The following applies: MCC and control cell lines, CellTiter-Glo viability, 72 h; series mostly up to 46 µM. The method, boiled down: as §3
A further test has as its system WaGa. The description is as above. The note with it: MCC and control cell lines, CellTiter-Glo viability, 72 h; series mostly up to 46 µM. The essentials: as §3
The test system of the next test is C33A. Description: Primary qHTS to identify gynecologic anti-cancer compounds using libraries of approved drugs and bioactive compounds (AID 1345084). Further: nearly all actives have a fitted effect of over 55% in size. The note with it: Gynecologic cancer cell panel viability, ATPlite luminescence, 48 h; series mostly up to 57.5 µM. The method, boiled down:
(§4)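 Cells, 1,000 per well, were allowed to settle for 16 h at 37 C before compound addition. Five concentrations were tested for 48 h, and viability was read by ATPlite luminescence after 15 min at room temperature.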

A further test relates to CASKI. The description is as above. The following applies: Gynecologic cancer cell panel viability, ATPlite luminescence, 48 h; series mostly up to 57.5 µM. The method, boiled down:
as §4

The next test deals with Es-2. The description is as above. The following applies: Gynecologic cancer cell panel viability, ATPlite luminescence, 48 h; series mostly up to 57.5 µM. The essentials: as §4
The test system of the next test is CAOV3. Described as above. The following applies: Gynecologic cancer cell panel viability, ATPlite luminescence, 48 h; series mostly up to 57.5 µM. The method, boiled down:
as §4

The subject of the next test is HEK293T. Description: qHTS assay to identify novel small-molecules to repurpose for Merkel cell carcinoma treatment (AID 1296009). Further: nearly all actives have a fitted effect of over 60% in size. The following applies: MCC and control cell lines, CellTiter-Glo viability, 72 h; at 44.8 µM (top of the series) unless noted. The essentials:
as §3

Several values for one entry are separate records, joined by “and”; a condition that tells them apart may be missing. Identical values can stand only once. Results filed as inconclusive are left out. Unmarked numbers belong to inactive results. Activity calls are given as the source filed them. The call rests on the fitted dose curve; in most records, active means well fitted curve in the direction sought with a large enough effect; inconclusive means small, poorly fitted or top-dose-only effect, or another doubt; inactive means no such curve, though single readings can be large; an effect the other way counts as inactive or inconclusive.
Potency means the concentration at half of the fitted maximal effect.

As to `Cc1cc(O)cc2c1O[C@](C)(CCC[C@H](C)CCC[C@H](C)CCCC(C)C)CC2`, the Potency result in the test on TAB165, in the test with W2, in the test with MCC-13, in the test with MCC-26, with MKL-1 and with MKL-2 was “inactive” each time. Besides, the Potency entry with UISO, in the test with WaGa, with C33A, in the test on CASKI and in the test on Es-2 was “inactive” throughout. For the same compound, the max response in the test with CRL-7250 is -1.48%; in the test with HEK293 it was 2.12%; with KB-3-1 it was -4.01% and 1.69%. For the same compound, the outcome in the test with HaCat [1], with NIH3T3 [2], with HACAT [3] and in the test on NIH3T3 [4] was inactive.

With `NC1CCN(c2cccc(Cl)n2)CC1`, the Potency entry in the test with TAB165, in the test with MCC-13, in the test on MCC-26, in the test on MKL-1, with MKL-2 and with UISO was “inactive” in each case. Moreover, the Potency entry with WaGa, in the test on C33A, in the test on CAOV3, in the test with CASKI and in the test on Es-2 was “inactive” in each case. Further, in the test on W2, the Potency is 6.01 µM (active). The max response is 0.115% in the test on CRL-7250, -9.08% in the test with HEK293 and 2% in the test with KB-3-1. The compound was classed as inactive with HaCat [1], in the test on NIH3T3 [2], in the test on HACAT [3] and in the test with NIH3T3 [4].

With `C[C@]12CC[C@@H]3c4ccc(O)cc4CC[C@H]3[C@@H]1CCC2=O`, the compound was classed as inactive with CRL-7250, with HEK293 and with HEK293T. The max response in the test on HaCat [1] is 3.4%; with KB-3-1 it was 23.7%; in the test with NIH3T3 [2], 0.542%. In addition, the Potency entry with MCC-13, in the test on MCC-26, in the test on MKL-1, in the test with MKL-2, in the test on UISO and with WaGa was “inactive” each time. In addition, the Potency result with C33A, in the test on CAOV3, in the test with CASKI and in the test on Es-2 was “inactive” throughout.

In the case of `CO/N=C(\C(=O)N[C@@H]1C(=O)N2C(C(=O)O)=C(CSc3nc(=O)c(O)nn3C)CS[C@H]12)c1csc(N)n1`, the max response in the test on CRL-7250 was 1.86%; in the test on HaCat [1], -21.1%; with KB-3-1 it was -0.48%. Further, the compound was classed as inactive with HEK293, in the test with NIH3T3 [2], in the test on HEK293T and in the test on NIH3T3 [4]. Moreover, the Potency entry in the test with MCC-13, in the test with MCC-26, in the test on MKL-1, in the test with MKL-2, in the test with UISO and in the test with WaGa was “inactive” in each case. Further, the Potency entry with C33A, with CASKI and in the test on Es-2 was “inactive” throughout.

With `NS(=O)(=O)c1cc2c(cc1Cl)NC(CSCc1ccccc1)=NS2(=O)=O`, the Potency entry in the test on TAB165, in the test with W2, in the test with MCC-13, with MCC-26, with MKL-1 and in the test on MKL-2 was “inactive” each time. The Potency result with UISO, in the test on WaGa, in the test with C33A, in the test on CASKI and in the test with Es-2 was “inactive” in each case. In addition, the max response is -1.78% in the test with CRL-7250, -9.13% with HaCat [1] and 1.03% in the test on KB-3-1. The outcome with HEK293, in the test on NIH3T3 [2], with HEK293T and in the test with NIH3T3 [4] was inactive.

Turning to `CC[N+](CC)(CC)CCOc1ccc(/C=C/c2ccccc2)cc1`, the Potency in the test on CRL-7250 is 1.06 µM (active); with HEK293, 4.73 µM (active); in the test on HaCat [1] it was 8.41 µM (active); in the test on MKL-1, 2.99 µM (active); in the test with MKL-2 it was 1.68 µM (active); in the test on UISO, 1.19 µM (active). Moreover, the Potency in the test with WaGa was 1.88 µM (active); in the test on C33A, 14.1 µM (active); with CAOV3, 10 µM (active). The max response with KB-3-1 was -18.6% and -29.7%; in the test with NIH3T3 [2] it was -21.5%. The Potency entry in the test on MCC-13 and in the test on MCC-26 was “inactive” each time.

For `CCCCC/C(C=O)=C\c1ccccc1`, the max response in the test on CRL-7250 is -6.23%; in the test on HaCat [1], 1.14%; with KB-3-1, -6.5%. The compound was called inactive in the test on HEK293, in the test with NIH3T3 [2], in the test on HEK293T and in the test on NIH3T3 [4]. Besides, the Potency entry with MCC-13, in the test on MCC-26, in the test with MKL-1, in the test with MKL-2, in the test with UISO and in the test with WaGa was “inactive” throughout. Further, the Potency result in the test on C33A, in the test on CASKI and in the test on Es-2 was “inactive” throughout.
